# Source: paper PMC5540273 (PLoS ONE, 2017)
# Where “and” joins values, the source holds several entries; their conditions need not be identical. Equal entries are not always repeated. Where two headings read alike, the source gives them in different places.
# Tests used:
# [1] = system: CAMKK2; settings: n = 1
# [2] = system: CASK; settings: n = 1
# [3] = system: T1, CDC2L1; settings: n = 1
# T1 construct: gene CDK11B
# [4] = system: CDC2L2; settings: n = 1
# [5] = system: T2, CDC2L5; settings: concentration: 1 μM, replicates: in singlicate; n = 1
# T2 construct: gene CDK13
# [6] = system: T3, CDK11; settings: n = 1
# T3 construct: gene CDK19
# [7] = system: CDK2; settings: n = 1
# [8] = system: CDK3; settings: n = 1
# [9] = system: CDK4-cyclinD1; settings: concentration: 1 μM, replicates: in singlicate; n = 1
# [10] = system: CDK4-cyclinD3; settings: n = 1
# [11] = system: CDK4; settings: n = 1
# [12] = system: CDK5; settings: concentration: 1 μM, replicates: in singlicate; n = 1
# [13] = system: CDK7; settings: n = 1
# [14] = system: CDK8; settings: concentration: 1 μM, replicates: in singlicate; n = 1
# [15] = system: CDK9; settings: n = 1
# [16] = system: CDKL1; settings: concentration: 1 μM, replicates: in singlicate; n = 1
# [17] = system: CDKL2; settings: n = 1
# [18] = system: CDKL3; settings: concentration: 1 μM, replicates: in singlicate; n = 1
# [19] = system: CDKL5; settings: concentration: 1 μM, replicates: in singlicate; n = 1
# [20] = system: CHEK1; settings: n = 1
# [21] = concentration: 1 μM, replicates: in singlicate
# [22] = concentration: 1 μM,replicates: in singlicate, 1 µM
# 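Further: KINOMEscan kinase panel screen.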
smiles,measurement,setting,value
Cc1cc(-c2ccc3c(c2)CC[C@@H](N[C@@H](C)c2ccccc2)C3)cnc1N.Cl [GW412617],%Inh,[1]; [21],23%
same,%Inh,[2]; [21],0%
same,%Inh,[3]; [21],0%
same,%Inh,[4]; [21],2%
same,%Inh,[5],0%
same,%Inh,[6]; [21],40%
same,%Inh,[7]; [21],12%
same,%Inh,[8]; [21],6%
same,%Inh,[9],0%
same,%Inh,[10]; [21],0%
same,%Inh,[11]; [21],26%
same,%Inh,[12],4%
same,%Inh,[13]; [21],0%
same,%Inh,[14],14%
same,%Inh,[15]; [21],0%
same,%Inh,[16],0%
same,%Inh,[17]; [21],18%
same,%Inh,[18],0%
same,%Inh,[19],0%
same,%Inh,[20]; [21],14%
COc1ccccc1CNC(=O)c1cc(C(=O)c2ccccc2C)c[nH]1 [GSK364507],%Inh,[1]; [21],5%
same,%Inh,[2]; [21],12%
same,%Inh,[3]; [21],0%
same,%Inh,[4]; [21],19%
same,%Inh,[5],0%
same,%Inh,[6]; [21],15%
same,%Inh,[7]; [21],0%
same,%Inh,[8]; [21],10%
same,%Inh,[9],0%
same,%Inh,[10]; [21],7%
same,%Inh,[11]; [21],0%
same,%Inh,[12],9%
same,%Inh,[13]; [21],0%
same,%Inh,[14],5%
same,%Inh,[15]; [21],0%
same,%Inh,[16],10%
same,%Inh,[17]; [21],16%
same,%Inh,[18],0%
same,%Inh,[19],0%
same,%Inh,[20]; [21],0%
Cc1csc(-c2nc(Nc3ccncc3)c3ccccc3n2)n1 [GW869640],%Inh,[1]; [21],23%
same,%Inh,[2]; [21],26%
same,%Inh,[3]; [21],0%
same,%Inh,[4]; [21],5%
same,%Inh,[5],8%
same,%Inh,[6]; [21],7%
same,%Inh,[7]; [21],7%
same,%Inh,[8]; [21],9%
same,%Inh,[9],11%
same,%Inh,[10]; [21],1%
same,%Inh,[11]; [21],20%
same,%Inh,[12],13%
same,%Inh,[13]; [21],31%
same,%Inh,[14],0%
same,%Inh,[15]; [21],9%
same,%Inh,[16],6%
same,%Inh,[17]; [21],1%
same,%Inh,[18],19%
same,%Inh,[19],19%
same,%Inh,[20]; [21],7%
Cc1cccc(-c2nc(-c3ccc(S(C)(=O)=O)cc3)sc2-c2ccnc(NCCc3ccccc3)c2)c1,%Inh,[1]; [21],0%
same,%Inh,[2]; [21],18%
same,%Inh,[3]; [21],6%
same,%Inh,[4]; [21],0%
same,%Inh,[5],44%
same,%Inh,[6]; [21],0%
same,%Inh,[7]; [21],0%
same,%Inh,[8]; [21],0%
same,%Inh,[9],0%
same,%Inh,[10]; [21],0%
same,%Inh,[11]; [21],0%
same,%Inh,[12],9%
same,%Inh,[13]; [21],2%
same,%Inh,[14],15%
same,%Inh,[15]; [21],1%
same,%Inh,[16],14%
same,%Inh,[17]; [21],13%
same,%Inh,[18],10%
same,%Inh,[19],23%
same,%Inh,[20]; [21],0%
Cl.NC(=O)c1cccc(Nc2nccc(Nc3ccc(Oc4cccc(Cl)c4)c(Cl)c3)n2)c1 [GW659008],%Inh,[1]; [21],0%
same,%Inh,[2]; [21],7%
same,%Inh,[3]; [21],0%
same,%Inh,[4]; [21],13%
same,%Inh,[5],0%
same,%Inh,[6]; [21],8%
same,%Inh,[7]; [21],0%
same,%Inh,[8]; [21],24%
same,%Inh,[9],0%
same,%Inh,[10]; [21],0%
same,%Inh,[11]; [21],48%
same,%Inh,[12],0%
same,%Inh,[13]; [21],0%
same,%Inh,[14],28%
same,%Inh,[15]; [21],0%
same,%Inh,[16],9%
same,%Inh,[17]; [21],23%
same,%Inh,[18],0%
same,%Inh,[19],0%
same,%Inh,[20]; [21],0%
Fc1cccc(COc2nnc(-c3ccc4c(c3)CCO4)o2)c1,%Inh,[1]; [21],0%
same,%Inh,[2]; [21],10%
same,%Inh,[3]; [21],1%
same,%Inh,[4]; [21],0%
same,%Inh,[5],18%
same,%Inh,[6]; [21],16%
same,%Inh,[7]; [21],0%
same,%Inh,[8]; [21],4%
same,%Inh,[9],9%
same,%Inh,[10]; [21],0%
same,%Inh,[11]; [21],0%
same,%Inh,[12],0%
same,%Inh,[13]; [21],9%
same,%Inh,[14],19%
same,%Inh,[15]; [21],0%
same,%Inh,[16],0%
same,%Inh,[17]; [21],9%
same,%Inh,[18],9%
same,%Inh,[19],0%
same,%Inh,[20]; [21],0%
Cc1cc(NCC(c2ccccc2)c2ccccc2)nc(NCc2ccc(C(F)(F)F)cc2)n1 [GW497681],%Inh,[1]; [21],23%
same,%Inh,[2]; [21],0%
same,%Inh,[3]; [21],0%
same,%Inh,[4]; [21],5%
same,%Inh,[5],0%
same,%Inh,[6]; [21],0%
same,%Inh,[7]; [21],0%
same,%Inh,[8]; [21],0%
same,%Inh,[9],0%
same,%Inh,[10]; [21],0%
same,%Inh,[11]; [21],0%
same,%Inh,[12],0%
same,%Inh,[13]; [21],0%
same,%Inh,[14],28%
same,%Inh,[15]; [21],0%
same,%Inh,[16],0%
same,%Inh,[17]; [21],12%
same,%Inh,[18],0%
same,%Inh,[19],0%
same,%Inh,[20]; [21],0%
CCn1c(-c2ccccn2)nc2cnccc21 [SB-736398],%Inh,[1]; [21],0%
same,%Inh,[2]; [21],2%
same,%Inh,[3]; [21],27%
same,%Inh,[4]; [21],0%
same,%Inh,[5],100%
same,%Inh,[6]; [21],0%
same,%Inh,[7]; [21],0%
same,%Inh,[8]; [21],0%
same,%Inh,[9],0%
same,%Inh,[10]; [21],3%
same,%Inh,[11]; [21],34%
same,%Inh,[12],0%
same,%Inh,[13]; [21],0%
same,%Inh,[14],39%
same,%Inh,[15]; [21],0%
same,%Inh,[16],9%
same,%Inh,[17]; [21],17%
same,%Inh,[18],0%
same,%Inh,[19],0%
same,%Inh,[20]; [21],0%
CSc1nn2c(=O)cc(N3CCOCC3)nc2n1Cc1cccc(C(F)(F)F)c1C [GSK2363608],%Inh,[1]; [22],14% and 0%
same,%Inh,[2]; [22],19% and 16%
same,%Inh,[3]; [22],3% and 0%
same,%Inh,[4]; [22],25% and 0%
same,%Inh,[5],0%
same,%Inh,[6]; [22],5% and 35%
same,%Inh,[7]; [22],6% and 0%
same,%Inh,[8]; [22],17% and 0%
same,%Inh,[9],0%
same,%Inh,[10]; [22],6% and 0%
same,%Inh,[11]; [22],15% and 0%
same,%Inh,[12],0%
same,%Inh,[13]; [22],7% and 0%
same,%Inh,[14],0%
same,%Inh,[15]; [22],7% and 0%
same,%Inh,[16],0%
same,%Inh,[17]; [22],17% and 30%
same,%Inh,[18],0%
same,%Inh,[19],0%
same,%Inh,[20]; [22],4% and 11%
Cc1cccc(-c2nc(C)cc(Nc3ccncc3)n2)n1 [GSK257997],%Inh,[1]; [21],12%
same,%Inh,[2]; [21],19%
same,%Inh,[3]; [21],100%
same,%Inh,[4]; [21],17%
same,%Inh,[5],0%
same,%Inh,[6]; [21],12%
same,%Inh,[7]; [21],0%
same,%Inh,[8]; [21],0%
same,%Inh,[9],0%
same,%Inh,[10]; [21],0%
same,%Inh,[11]; [21],28%
same,%Inh,[12],0%
same,%Inh,[13]; [21],0%
same,%Inh,[14],0%
same,%Inh,[15]; [21],95.9%
same,%Inh,[16],3%
same,%Inh,[17]; [21],0%
same,%Inh,[18],0%
same,%Inh,[19],6%
same,%Inh,[20]; [21],0%
